From PubChem BioAssay AID493168 (National Center for Advancing Translational Sciences (NCATS), 2011)
Inconclusive results are not listed. Active and inactive are the calls of the source. The call rests on the fitted dose curve; in most records, active means well fitted inhibition curve with a large enough effect; inconclusive means small, poorly fitted or top-dose-only effect, or effect the other way; inactive means flat fitted curve, though single readings scatter.

molecular target: Ubiquitin carboxyl-terminal hydrolase 2 (Homo sapiens) (UniProt O75604); assay: Confirmation Assay for Inhibitors of Ubiquitin-specific Protease USP2a Using CHOP2 as the Reporter; settings: USP2 core, Ub-CHOP2 coupled reporter fluorescence; series mostly up to 38.3 µM; activity change, negative = inhibition: at the top concentration; further: nearly all actives have a fitted effect of over 55% in size;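 on activity change, negative = inhibition: plate controls were DMSO wells for no effect and full inhibition by NEM control for full effect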
How it was run: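 USP2 core (10 nM final) was preincubated with compound for 30 min at RT in Tris-HCl pH 8.0, CaCl2, beta-mercaptoethanol, CHAPS. Ub-CHOP2 and reporter substrate (25 nM final each) were added, and fluorescence (Ex 485/Em 531 nm) was read after 60 min.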
Potency means the concentration at half of the fitted maximal effect.

Sequence of Ubiquitin carboxyl-terminal hydrolase 2 (Homo sapiens) (O75604 whole entry, looked up): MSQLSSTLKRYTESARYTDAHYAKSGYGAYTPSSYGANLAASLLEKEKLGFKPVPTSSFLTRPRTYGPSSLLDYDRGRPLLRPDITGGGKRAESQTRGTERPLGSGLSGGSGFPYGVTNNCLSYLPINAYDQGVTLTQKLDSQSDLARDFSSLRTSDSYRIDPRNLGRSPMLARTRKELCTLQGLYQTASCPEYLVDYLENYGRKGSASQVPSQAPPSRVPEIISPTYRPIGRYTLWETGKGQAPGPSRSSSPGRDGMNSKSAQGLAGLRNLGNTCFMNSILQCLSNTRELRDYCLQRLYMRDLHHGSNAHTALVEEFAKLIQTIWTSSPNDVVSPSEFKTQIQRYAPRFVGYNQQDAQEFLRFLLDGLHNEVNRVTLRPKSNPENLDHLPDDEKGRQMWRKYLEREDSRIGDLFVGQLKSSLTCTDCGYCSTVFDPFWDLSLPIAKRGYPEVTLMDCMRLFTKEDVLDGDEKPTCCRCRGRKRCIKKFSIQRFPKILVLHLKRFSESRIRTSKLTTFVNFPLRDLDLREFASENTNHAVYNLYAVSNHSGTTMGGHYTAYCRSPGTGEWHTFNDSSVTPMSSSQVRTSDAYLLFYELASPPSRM

Compound	activity change, negative = inhibition	Potency
Cn1c(C(=O)NCCCN2CCN(c3ccccc3F)CC2)cc2c(=O)n(C)c3ccccc3c21	-0.517% (inactive)	
COc1ccc2[nH]c(=O)c(CN(C3CCCCC3)C(c3nnnn3Cc3ccco3)C(C)C)cc2c1 (stereo not given)		10.4 µM (active)
CC(CN1CCCCC1)OC(=O)c1ccc(Cl)cc1 (stereo not given)	3.85% (inactive)	
CC(C)(C)C(=O)Nc1c2c(nc3c1CCC3)CCCC2	-3.96% (inactive)	
Cc1cc(SCC(=O)NC2CCCCC2)nc2ccccc12	-4.63% (inactive)	
Cc1ccc(N(CC(=O)N/N=C/c2ccco2)S(=O)(=O)c2ccccc2)cc1	0.234% (inactive)	
COc1ccc(C(=O)N/C(=C\c2cccs2)C(=O)N2CCN(C)CC2)cc1OC	-3.45% (inactive)	
CCCNC(=O)NCc1ccc(N2CCCC2=O)cc1	-1.66% (inactive)	
COc1cc(/C=N/NC(=O)c2cc(-c3ccccc3)nc3ccccc23)ccc1O	0.701% (inactive)	
Cc1nc2ccccc2c2oc(C(=O)NCCN3CCN(C)CC3)cc12	2.15% (inactive)	
CCN(CC)S(=O)(=O)c1ccc(Cl)c(NC(=O)COC(=O)c2c(C)noc2C)c1	9.62% (inactive)	
Cc1cccc(NC(=O)NCc2ccc3c(c2)cc(C)n3C)c1	-6.76% (inactive)	
CC(C)(C)NC(=O)C(c1ccco1)N(C(=O)c1ccc(CN2CCOCC2)o1)c1ccccc1 (stereo not given)	0.713% (inactive)	
O=C(Nc1ccc(N2CCCC2)cc1)c1cccc(-c2cc3ccccc3oc2=O)c1	-0.397% (inactive)	
COc1cc(C(O)P(=O)(OC(C)C)c2ccc(N(C)C)cc2)cc(OC)c1OC (stereo not given)	5.9% (inactive)	
COc1cccc(C(=O)NCc2ccc3[nH]c(C)cc3c2)c1	-0.781% (inactive)	
N#Cc1c(NC(=O)CSc2ncnc3sccc23)oc(-c2ccco2)c1-c1ccco1		13.1 µM (active)
CCOc1ccc(NC(=O)N(CCCN2CCOCC2)Cc2cccnc2)cc1	0.0836% (inactive)	
Cc1ccc(-c2c(C)n([O-])c3c([n+]2=O)CCC3)o1	2.64% (inactive)	
CC(C)(C)c1cc(Br)ccc1OCC(=O)Nc1ncn[nH]1	1.94% (inactive)	

Compound	activity change, negative = inhibition	Potency
CCc1cc2cccc(C)c2nc1SCC(=O)N1CCN(C(=O)c2ccco2)CC1	1.25% (inactive)	
O=C(CCS(=O)(=O)c1ccc(Br)s1)NC1CCCC1	-2.3% (inactive)	
CC(C)OCCCNC(=O)c1c(N)n(/N=C/c2ccccn2)c2nc3ccccc3nc12	-0.772% (inactive)	
Cc1cc(C)n2nc(S(=O)(=O)NCCc3ccccc3)nc2n1	-0.0643% (inactive)	
CC(C)c1ccc(NC(=O)C(c2ccc3c(c2)OCO3)N2CCCCC2)cc1 (stereo not given)	1.37% (inactive)	
COc1ccc(OC)c(NC(=O)CSc2nc(O)cc(=O)n2CC(C)C)c1	1.08% (inactive)	
Cn1c(=O)c(C(=O)Nc2ccccc2S(N)(=O)=O)c(O)c2ccccc21		14.7 µM (active)
Oc1ccccc1/C=N/Nc1ncc(Br)cn1	-2.24% (inactive)	
Cc1ccc(NC(=O)Cn2nc(C)c3ccccc3c2=O)cc1F	0.67% (inactive)	
COc1ccc(S(=O)(=O)N(C)CC(=O)Nc2cccc(C(C)=O)c2)cc1Cl	2.49% (inactive)	
Cc1cc(NC(=O)c2cccc(S(=O)(=O)N(C)C)c2)n(-c2ccccn2)n1	-1.59% (inactive)	
CC(C)(C)NC(=O)CSc1nc(O)cc(=O)n1-c1ccccc1F	4.95% (inactive)	
Cc1ccc(C)n1NC(=O)c1ccccc1O	-3.08% (inactive)	
Nc1ccc2nc(-c3ccc(N)c(Cl)c3)[nH]c2c1	-0.728% (inactive)	
Cc1ccc(S(=O)(=O)N2[C@@H](c3ccc(C(C)(C)C)cc3)C(C(=O)O)=CC[C@H]2c2ccc(C(C)C)cc2)cc1		9.27 µM (active)
Cc1ccc(C(=O)N/C(=C/c2cccs2)C(=O)NCc2ccco2)cc1	4.83% (inactive)	
Cn1c(C(=O)N2CCN(Cc3ccc4c(c3)OCO4)CC2)cc2sccc21	-0.858% (inactive)	
Cc1ccc(NS(=O)(=O)c2cccc(C(=O)OCC(=O)NCc3ccco3)c2)cc1	-4.99% (inactive)	
N#CNC(=Nc1cccc(F)c1)SCc1cccc(F)c1	-0.652% (inactive)	
CN1CCN(CCCCOc2ccc(F)cc2)CC1	-1.91% (inactive)	
